Screening results: PubChem BioAssay, National Center for Advancing Translational Sciences (NCATS)
Hits are enriched below; roughly 12% of the tested compounds scored in any of these assays.
BAZ2B block – BAZ2B (human) inhibition; AlphaScreen BAZ2B-H3K14Ac peptide displacement; Potency, µM (series often up to 114 µM), hits mostly inhibitors; 360,000 compounds, 4.4% hits; AID 504333; further: nearly all actives have a fitted effect of over 60% in size
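Compounds, titrated to a top concentration of 110 uM, were incubated 30 min at room temperature with preformed BAZ2B/acetyl-K14 H3 peptide complex (50 nM each). Proximity signal was measured by AlphaScreen after 20 min with beads.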
G9a inh – inhibitors of human histone lysine methyltransferase G9a. Q96KQ7. G9a H3K9 monomethylation, AlphaScreen, 2 h. Potency, µM (series often up to 102 µM), actives largely listed as inhibitors. 350,000 compounds, 8.8% hits. AID 504332; further: nearly all actives have a fitted effect of over 75% in size
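G9a (20 nM) preincubated 15 min RT with compounds, then 500 nM biotinylated H3K9 peptide and 20 uM SAM added; 2 h RT reaction. Monomethyl-H3K9 product detected by AlphaScreen with anti-H3K9me1 antibody, streptavidin donor and anti-rabbit IgG acceptor beads.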
HP1b chromo inh – inhibitors of HP1-beta chromodomain binding to methylated histone tails; AlphaScreen HP1-beta / biotin-H3K9me3 peptide binding; 390,000 compounds, 0.56% hits; P83916; Potency, µM (series often up to 114 µM), usual class: inhibitors; further: nearly all actives have a fitted effect of over 70% in size
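AlphaScreen: HP1-beta (50 nM) preformed 30 min with biotin-H3(1-18)K9me3 peptide (50 nM) in PBS pH 7.4, 0.01% Tween-20. Compound added for 30 min at RT, then streptavidin donor/nickel chelate acceptor beads (10 ug/mL) for 30 min.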
Sfp PPTase inh – blocks B. subtilis Sfp PPTase activity; Q9F4F7; Biochemical Sfp PPTase activity, qHTS; Potency, µM, hits mostly inhibitors; 310,000 compounds, 3.5% hits; AID 1490;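 further: the enzyme is Sfp with the accession as filed and its product quenches rhodamine fluorescence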
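After 15 min at room temperature with compound, 15 nM Sfp received 5 uM rhodamine-CoA plus 12.5 uM BHQ-2-ybbR (50 mM Hepes pH 7.6, 10 mM MgCl2). Rate came from the fluorescence difference over 30 min, ex 525/em 598 nm.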
JMJD2A Tudor inh – JMJD2A Tudor domain (human) inhibition; Potency, µM (highest dose often 114 µM), hits mostly inhibitors; O75164; 390,000 compounds, 4.4% hits; AlphaScreen JMJD2A-Tudor / H3K4me3 peptide binding; AID 504339; further: nearly all actives have a fitted effect of over 50% in size
Of the large screens only hits and unclear results are named; the others gave an inactive call. The call rests on the fitted dose curve; in most records, active means well fitted curve in the direction sought with a large enough effect; inconclusive means small, poorly fitted or top-dose-only effect, or another doubt; inactive means no such curve, though single readings can be large; an effect the other way counts as inactive or inconclusive.

CC1CCCN(S(=O)(=O)c2ccc(NC(=O)CN3CCN(C)CC3)cc2)C1 (stereo not drawn)	BAZ2B block 79.4µM, G9a inh inconclusive, Sfp PPTase inh inconclusive, JMJD2A Tudor inh inconclusive
CC(=O)c1cccc(OCc2cc(C(=O)N(C)Cc3ccc(C)o3)no2)c1	HP1b chromo inh inconclusive, Sfp PPTase inh 25µM, JMJD2A Tudor inh 79µM (no result: G9a inh)
CCN(CC)S(=O)(=O)c1ccc(NN=C2CCN(C(C)C)CC2)c([N+](=O)[O-])c1	BAZ2B block inconclusive, G9a inh 45µM, JMJD2A Tudor inh inconclusive
COc1ccc(C(=O)NCCNc2nc3ccc(C)cc3cc2C#N)cc1	G9a inh 45µM, Sfp PPTase inh inconclusive
O=C(O)c1c(-n2cccc2)sc2c1CCCC2	none
COC(=O)c1cc(N2CCN(C)CC2)nc2ccccc12	BAZ2B block inconclusive, G9a inh 11µM
COc1ccc(C(=O)n2nc(N)c3cc4ccc(C)cc4nc32)cc1OC	none (no result: Sfp PPTase inh)
Cc1cccc(-c2oc(C)c(C)[n+]2[O-])c1	G9a inh inconclusive, JMJD2A Tudor inh 44.7µM
CCC(C)[C@@H](NC(=O)OC(C)(C)C)c1nnc(S(=O)(=O)Cc2cccc(C)c2)o1 (stereo partly drawn)	G9a inh inconclusive, Sfp PPTase inh 25.1µM
COc1ccc2c(c1OC)C(=O)N1c3ccccc3N=C(c3ccc([N+](=O)[O-])cc3)CC21 (stereo not drawn)	G9a inh inconclusive, Sfp PPTase inh 20µM, JMJD2A Tudor inh inconclusive
CNC(=O)CS(=O)CC(=O)Nc1cc(OC(C)C)c(Cl)cc1Cl (stereo not drawn)	none
COC(=O)Cc1c(C)c2ccc(OCc3nn[nH]n3)cc2oc1=O	G9a inh inconclusive
CC1=CC(c2ccccc2)=NS(=O)(=O)N1	none (no result: BAZ2B block, G9a inh, Sfp PPTase inh)
CCC1CCC(c2nnc(-c3ccc([N+](=O)[O-])cc3)o2)CC1 (stereo not drawn)	BAZ2B block inconclusive, G9a inh 10µM
CC(C)N(C(=O)CSc1nc2c([nH]1)c(=O)n(C)c(=O)n2C)c1ccccc1	G9a inh 25µM
O=C(CN1CCCCCC1)N/N=C/c1ccc(Cl)c(Cl)c1	BAZ2B block 50.1µM, G9a inh 12.6µM, JMJD2A Tudor inh 8.91µM
Cc1sc(NC(=O)c2ccccc2)c(C(c2ccc(Cl)cc2)N2CCN(CCO)CC2)c1C (stereo not drawn)	BAZ2B block inconclusive, G9a inh inconclusive, Sfp PPTase inh inconclusive, JMJD2A Tudor inh inconclusive
CC(=O)Nc1nonc1NC(=O)CSC1=NCCS1	G9a inh 56µM
Cc1ccc(N(CCC(=O)O)S(=O)(=O)c2ccc(C)cc2)cc1	none
COc1ccc2[nH]cc(CCNC(=O)c3ccc4ccccc4n3)c2c1	BAZ2B block inconclusive, G9a inh 71µM, JMJD2A Tudor inh inconclusive
CCOC(=O)C1CCN(c2nc3ccccc3n2CC(=O)c2ccccc2)CC1	none
O=C(O)CN1CCN(Cc2cccc(Cl)c2)C1=O	none
Cc1ccc(CN(C(=O)COc2ccc(Br)cc2)C2CCS(=O)(=O)C2)o1 (stereo not drawn)	BAZ2B block inconclusive, JMJD2A Tudor inh 25µM
COC(=O)c1sccc1NC(=O)C1C2C=CC(O2)C1C(=O)O (stereo not drawn)	JMJD2A Tudor inh inconclusive
Cc1cccnc1NC(=O)CSc1ncnc2sc(C)c(C)c12	BAZ2B block inconclusive, G9a inh 50.1µM, JMJD2A Tudor inh inconclusive (no result: Sfp PPTase inh)
Cc1cccc(N2CCN(c3ccc4cc(S(=O)(=O)N5CCCCC5)ccc4n3)CC2C)c1 (stereo not drawn)	G9a inh 25.1µM, JMJD2A Tudor inh inconclusive
CC(=O)c1ccc(NC(=O)c2ccc3c(c2)N(Cc2cccc(Cl)c2)C(=O)c2ccccc2S3=O)cc1 (stereo not drawn)	none (no result: Sfp PPTase inh)
Cc1nc2c(s1)sc1ccccc12	none
N#Cc1ccc(OCC(=O)OCC(=O)Nc2ccc(N3CCOCC3)cc2)cc1	G9a inh inconclusive (no result: Sfp PPTase inh)
CCOC(=O)CC(=O)Nc1ccsc1C(N)=O	none (no result: G9a inh)
CCN(CC)C(=O)Oc1ccc(Br)c2ccccc12	none
Cc1nc2ccc(C(=O)N/N=C/c3cc([N+](=O)[O-])ccc3O)cc2[nH]1	BAZ2B block 35µM, JMJD2A Tudor inh 56µM
CC(=O)Nc1ccc(C2=NNC(=Nc3cccc(S(=O)(=O)N(C)C)c3)SC2)cc1	G9a inh 25µM, HP1b chromo inh inconclusive, Sfp PPTase inh 13µM, JMJD2A Tudor inh 35µM
CN(C)c1ccc(CN(Cc2ccco2)C(=O)c2ccc(C(C)(C)C)cc2)cc1	BAZ2B block 11µM, G9a inh 11µM, HP1b chromo inh inconclusive, JMJD2A Tudor inh 13µM (no result: Sfp PPTase inh)
CNS(=O)(=O)c1cc(C(=O)O)ccc1OC	JMJD2A Tudor inh 13µM
